# Source: PubChem (The Scripps Research Institute Molecular Screening Center)
# The list is not random: actives were taken first. Their share in the collection is about 2.9%.
# PAFAH1B3 inh = blocks human PAF acetylhydrolase 1B catalytic subunit 3 | recombinant PAFAH1B3, FP-rhodamine probe, fluorescence polarization | inhibition, % at 3.39 µM | 0.28% of 340,000 active;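 active = inhibition above the screen-wide average of all tested compounds plus 3 SD, cut at about 25% in these data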;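 also: 0% = enzyme with DMSO only and 100% = wells lacking PAFAH1B3 protein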
# Target sequence (Q15102 whole entry, looked up): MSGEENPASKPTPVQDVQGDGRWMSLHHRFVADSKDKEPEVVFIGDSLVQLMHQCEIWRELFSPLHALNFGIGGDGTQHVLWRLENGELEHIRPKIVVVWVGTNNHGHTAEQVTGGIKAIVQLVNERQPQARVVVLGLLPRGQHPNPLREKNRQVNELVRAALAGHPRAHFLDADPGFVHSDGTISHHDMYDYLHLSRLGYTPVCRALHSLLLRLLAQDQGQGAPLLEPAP
# ZTA DNA inh = blocks Epstein-Barr virus ZTA, an EBNA-1 counter-screen | P03206 | ZTA-DNA binding, fluorescence polarization | inhibition, % at 11 µM | 0.15% of 320,000 active | AID 2234; in the data active = inhibition above about 33%
# Target sequence (P03206 whole entry, looked up): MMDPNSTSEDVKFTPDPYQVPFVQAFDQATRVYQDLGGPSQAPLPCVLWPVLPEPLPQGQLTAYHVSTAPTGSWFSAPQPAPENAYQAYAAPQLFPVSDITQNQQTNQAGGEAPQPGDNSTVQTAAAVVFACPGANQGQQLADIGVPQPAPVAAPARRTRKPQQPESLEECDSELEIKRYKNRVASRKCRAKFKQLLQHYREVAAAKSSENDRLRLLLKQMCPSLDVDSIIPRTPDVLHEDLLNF
# PAFAH1B2 FP inh = inhibitors of human PAFAH1B2; P68402; recombinant PAFAH1B2, FP-rhodamine activity probe, fluorescence polarization; inhibition, % at 3.39 µM; 1.2% of 340,000 active; AID 492953;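 active = inhibition above the mean of all tested compounds plus 3 SD, cut at about 24% in these data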;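 also: 0% = enzyme with DMSO and 100% = wells lacking PAFAH1B2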
# PAFAH2 inh = PAFAH2 (human) inhibition; Q99487; recombinant PAFAH2, FP-rhodamine activity probe, fluorescence polarization; inhibition, % at 3.39 µM; 0.99% of 340,000 active;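 active = inhibition above the mean over all tested compounds plus 3 SD, cut at about 30% in these data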;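 also: inhibitors block probe labeling of enzyme so polarization drops; 0% = enzyme with DMSO and 100% = wells lacking PAFAH2 protein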
# EBNA-1 inh = blocks EBNA-1 binding to DNA. EBNA-1 DNA binding, fluorescence polarization. inhibition, % at 14.8 µM. 0.34% of 300,000 active; in the data active = inhibition above about 28%
# pPAFAH inh = inhibitors of human plasma PAF acetylhydrolase (pPAFAH) | recombinant pPAFAH, FP-rhodamine probe fluorescence polarization | inhibition, % at 3.39 µM | 1.5% of 330,000 active | AID 463082;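 active = inhibition above the mean inhibition across the screen plus 3 SD, cut at about 25% in these data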;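 also: inhibitors block binding of the rhodamine activity-based probe so polarization drops; 0% = enzyme with DMSO and 100% = wells lacking pPAFAH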
# Zta DNA confirm = EBV ZTA DNA binding inhibition, confirmation; shares compounds with ZTA DNA inh; 30% of 320 active; inhibition, % at 11.1 µM; AID 2361; Zta-ZRE DNA binding, fluorescence polarization;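 active = mean inhibition across triplicate runs above the hit threshold derived for the original primary screen, cut at about 33% in these data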;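 also: 0% = Zta with DMSO and 100% = wells lacking Zta protein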
# EBNA1 counter = blocks EBNA-1 DNA binding in ZTA counter-screen | shares compounds with ZTA DNA inh | fluorescence polarization | inhibition, % at 14.8 µM | 320 tested, under 10 active | AID 2362; call rule not given here
# Starred values were filed as active, the others as inactive; · = not tested or not shown.
SMILES,PAFAH1B3 inh,ZTA DNA inh,PAFAH1B2 FP inh,PAFAH2 inh,EBNA-1 inh,pPAFAH inh,Zta DNA confirm,EBNA1 counter
Cc1noc(C)c1COc1ccccc1C(=O)NNC(=O)C(C)Oc1ccccc1F (centres undefined),-2,-6,0,7,2,2,·,·
COc1cc(O)c2c(c1)OC(c1ccc(O)cc1)CC2=O (centres undefined),7,34*,6,3,-5,7,16,-8
C#CCOCCOCCOCCNc1nc(N2CCN(C(=O)CCCCCCCCCCNC(=O)[C@@H](CCSC)n3cc(CCO)nn3)CC2)nc(N2CCN(C(=O)CCCCCCCCCCNC(=O)[C@H]([C@@H](C)CC)n3cc(CCCCN=C(N)N)nn3)CC2)n1,-2,121*,1,-11,10,2,59*,-4
CC(C)Oc1ccc(CCNC(=O)CC2C(=O)NCCN2C)cc1 (centres undefined),4,52*,-4,-5,-15,-1,10,5
C=CCOc1ccc(/C=C2\SC(=S)N(N3CCOCC3)C2=O)cc1,-6,41*,1,3,1,5,3,-2
C[C@H](NC(=O)[C@@H]1Cc2ccccc2CN1C(=O)OC(C)(C)C)C(=O)NCC1CCCO1 (some centres undefined),3,9,3,-3,6,2,·,·
Cc1cccc(C)c1NC(=S)NCCc1ccccn1,6,34*,6,-10,14,4,1,8
O=C(OCC(=O)N1CCN(C(=O)c2ccco2)CC1)c1cc(-c2ccc(Cl)c(Cl)c2Cl)nc2ccccc12,-4,7,2,-12,3,-1,·,·
Cc1ccc(NC(=O)CCc2nnc(SCC(=O)Nc3ccccc3C)n2C)cc1Cl,-5,69*,-4,8,-14,4,6,-1
Cc1ccc([N+](=O)[O-])cc1NC(=O)C1CCN(S(C)(=O)=O)CC1,1,49*,3,2,-6,-4,-3,-12
CC[C@H](CO)Oc1cc(NCc2ccc(Cl)c(Cl)c2)c2ncn(C(C)C)c2c1,4,·,17,12,·,15,·,·
OC(Cn1cnnc1)c1ccccc1 (centres undefined),7,53*,5,7,-4,0,1,-2
CCOC(=O)C1CCCCN1Cc1ccc(OC)c(OC)c1 (centres undefined),7,34*,1,1,4,5,-5,-8
COc1ccc2c(c1)c(C(=O)N/N=C/c1ccc(Br)cc1)c(C)n2C,8,7,1,-4,-1,5,·,·
CC(=O)NC(CCS(C)(=O)=O)C(=O)Nc1ccc(Cl)c(Cl)c1 (centres undefined),-6,36*,-1,1,20,27*,0,-5
Cc1ccc(O)c(CNCCNCc2cc(C)ccc2O)c1,11,46*,0,7,5,7,9,-8
CN(C)CCOc1ccccc1-c1ccccc1,5,37*,5,-4,4,3,-12,-7
Cc1oc2cc(OC(C)C(=O)O)ccc2c(=O)c1Oc1ccccc1 (centres undefined),-4,-25,5,-6,-3,4,·,·
CCC(C(=O)O)n1cnc2scc(-c3ccc(C)c(C)c3)c2c1=O (centres undefined),5,117*,0,11,1,9,6,13
Cc1ccc(Cl)cc1NC(=O)COC(=O)c1ccc(N2CCCC2)c([N+](=O)[O-])c1,·,-10,·,·,-4,5,·,·
CCN(CC)CCn1c(SCC(=O)Nc2ccc(F)cc2)nc2c(sc3ccccc32)c1=O,·,38*,·,·,6,2,24,-6
COc1ccc(CCNC(=O)c2ccc(COc3ccccc3OC)o2)cc1,4,11,-3,2,10,3,·,·
COc1ccc(OC)c(S(=O)(=O)NC2CCSc3ccccc32)c1 (centres undefined),0,-7,4,-10,-3,-5,·,·
C/C(=N\NC(=O)c1nnn(-c2nonc2N)c1-c1ccccc1)c1ccco1,-1,·,6,0,·,·,·,·
COc1ccc(N2CCN(S(=O)(=O)c3ccc(OC)cc3)CC2)cc1,-10,99*,0,-4,21,10,7,13
SMILES,PAFAH1B3 inh,ZTA DNA inh,PAFAH1B2 FP inh,PAFAH2 inh,EBNA-1 inh,pPAFAH inh,Zta DNA confirm,EBNA1 counter
Cc1noc(C)c1N=Nc1ccc(Br)cc1C(=O)O,-1,11,0,-8,1,3,·,·
COc1ccc(S(=O)(=O)CC(=O)c2cc3cccc(C)c3oc2=O)cc1,5,6,-1,8,1,16,·,·
Cc1ccc(C(=O)c2coc3c2C(=O)C(=O)c2ccccc2-3)cc1,0,-3,6,0,0,11,·,·
CCc1nn(CC(=O)N2CCN(C)CC2)c(=O)c2cccn12,9,36*,3,-2,2,2,-1,-8
CC(C)OC(=O)c1cc(NC(=S)Nc2ccc([N+](=O)[O-])cc2)cc(C(=O)OC(C)C)c1,-13,52*,-13,-49,1,5,-13,-21
COc1ccc(N=C2SC(C(=O)Nc3ccc4c(c3)OCO4)CC(=O)N2C)cc1 (centres undefined),8,-15,4,3,2,4,·,·
COc1ccc(CN2CCNC(=O)C2CC(=O)N(C)Cc2nonc2C)c(F)c1 (centres undefined),-3,12,4,6,1,2,·,·
COc1ccc(C2CC(c3ccccc3F)=NN2c2ccc(S(N)(=O)=O)cc2)cc1 (centres undefined),7,·,5,-3,·,13,·,·
O=C(c1ccc(F)cc1)C1CCN(C(=S)NCC2CCCO2)CC1 (centres undefined),9,-3,4,2,-13,6,·,·
COc1ccc(Cn2c(N)c(S(=O)(=O)c3cccs3)c3nc4ccccc4nc32)cc1,1,35*,1,-9,22,0,6,5
COC(=O)CSc1nnc([C@H](Cc2ccccc2)NC(=O)OC(C)(C)C)o1,12,90*,0,-1,5,1,0,-4
COc1cccc(/C=C/C(=O)OCC(=O)Nc2ccc3[nH]c(=O)[nH]c3c2)c1OC,1,4,5,4,-2,4,·,·
O=C1C[C@H](NC(=O)OCc2ccccc2)CO1,3,-26,3,7,·,-3,·,·
Cc1ccc(-c2ccc(=O)n(Cc3cccc(Br)c3)n2)cc1,8,7,5,0,-10,17,·,·
O=C1Cc2cc(S(=O)(=O)N3CCCCC3)ccc2N1,2,-6,4,5,4,4,·,·
CCOC(=O)C1(Cc2cccc(OC)c2)CCN(CC=C(C)C)CC1,6,95*,3,2,-1,-2,-2,-5
